# Reference: the supplement of paper PMC10849652
# About 7,900 targets were measured; listed, in parts, are those with a hit and a random draw of the rest. About 0.6% of all pairs of compound and target were hits. Values without a mark were called inactive.
# Key:
# Assay in all cases: log2 fold change, soluble protein after heating vs DMSO (PISA); higher = thermal stabilisation; K562 cells, 10 uM, 30 min; active = over 0.2 and 3.5 SD of the protein, either way, in both replicates (recomputed)
# IRAK-1-4 Inhibitor I = compound: C1COCCN1CCN2C3=CC=CC=C3N=C2NC(=O)C4=CC(=CC=C4)[N+](=O)[O-] [IRAK-1-4 Inhibitor I]
# How it was run: (§1)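 Aliquots of K562 cells (2×10^6 cells/mL) treated with 10 μM compound for 30 min were heated for 3 min over 48°C-58°C. After pooling and extraction in PBS with 0.5% NP-40 at 4°C, soluble protein from a 21,000xg, 90 min spin was quantified by TMTpro 16plex LC-MS/MS with channel sums equalised. Thermal stability is expressed against control samples, from duplicates, as a log2 fold change.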
# ibrutinib = compound: C=CC(=O)N1CCC[C@@H](n2nc(-c3ccc(Oc4ccccc4)cc3)c3c(N)ncnc32)C1 [ibrutinib]
# How it was run: as §1
# [1] = compound: CC(=O)c1cnc2ccc(-c3cc(Cl)c(O)c(Cl)c3)nc2c1N[C@H]1CC[C@H](CN(C)C)CC1
# How it was run: as §1
# ralimetinib = compound: CC(C)(C)Cn1c(N)nc2ccc(-c3[nH]c(C(C)(C)C)nc3-c3ccc(F)cc3)nc21 [ralimetinib]
# How it was run: as §1
# [2] = compound: CC(C)C1=C2N=C(C=C(N2N=C1)NCC3=CC=CC=C3)NCCCCCCN
# How it was run: as §1
# [3] = compound: CC(C)C[C@@H](C=O)NC(=O)[C@H](CC(C)C)NC(=O)[C@H](CC(C)C)NC(=O)OCc1ccccc1
# How it was run: as §1
# pinometostat = compound: CC(C)N(C[C@H]1O[C@@H](n2cnc3c(N)ncnc32)[C@H](O)[C@@H]1O)[C@H]1C[C@@H](CCc2nc3cc(C(C)(C)C)ccc3[nH]2)C1 [pinometostat]
# How it was run: as §1
# [4] = compound: CC1=C(C(CC(=O)N1)C2=CC=C(C=C2)C(F)(F)F)C(=O)NC3=C(C=C4C(=C3)C=NN4)F
# How it was run: as §1
# [5] = compound: CC1=C(C2=C(C=C1)C(=O)C3=CC=CC=C3N2CCCN)C
# How it was run: as §1
# [6] = compound: CC(C)(O)CC(=O)NCCn1ccc2ncnc(Nc3ccc(Oc4cccc(C(F)(F)F)c4)c(Cl)c3)c21
# How it was run: as §1
# UniProt Q9NUJ7, sequence (Q9NUJ7 whole entry, looked up): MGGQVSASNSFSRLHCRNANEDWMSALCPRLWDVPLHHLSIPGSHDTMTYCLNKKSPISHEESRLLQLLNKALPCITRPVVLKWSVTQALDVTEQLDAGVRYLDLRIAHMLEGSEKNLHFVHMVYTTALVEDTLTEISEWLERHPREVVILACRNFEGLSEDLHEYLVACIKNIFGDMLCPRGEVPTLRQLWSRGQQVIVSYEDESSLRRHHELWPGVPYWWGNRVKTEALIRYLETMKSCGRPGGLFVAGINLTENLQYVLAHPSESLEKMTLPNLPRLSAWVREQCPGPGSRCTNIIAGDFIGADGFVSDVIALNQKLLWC
# UniProt O43164, sequence (O43164 whole entry, looked up): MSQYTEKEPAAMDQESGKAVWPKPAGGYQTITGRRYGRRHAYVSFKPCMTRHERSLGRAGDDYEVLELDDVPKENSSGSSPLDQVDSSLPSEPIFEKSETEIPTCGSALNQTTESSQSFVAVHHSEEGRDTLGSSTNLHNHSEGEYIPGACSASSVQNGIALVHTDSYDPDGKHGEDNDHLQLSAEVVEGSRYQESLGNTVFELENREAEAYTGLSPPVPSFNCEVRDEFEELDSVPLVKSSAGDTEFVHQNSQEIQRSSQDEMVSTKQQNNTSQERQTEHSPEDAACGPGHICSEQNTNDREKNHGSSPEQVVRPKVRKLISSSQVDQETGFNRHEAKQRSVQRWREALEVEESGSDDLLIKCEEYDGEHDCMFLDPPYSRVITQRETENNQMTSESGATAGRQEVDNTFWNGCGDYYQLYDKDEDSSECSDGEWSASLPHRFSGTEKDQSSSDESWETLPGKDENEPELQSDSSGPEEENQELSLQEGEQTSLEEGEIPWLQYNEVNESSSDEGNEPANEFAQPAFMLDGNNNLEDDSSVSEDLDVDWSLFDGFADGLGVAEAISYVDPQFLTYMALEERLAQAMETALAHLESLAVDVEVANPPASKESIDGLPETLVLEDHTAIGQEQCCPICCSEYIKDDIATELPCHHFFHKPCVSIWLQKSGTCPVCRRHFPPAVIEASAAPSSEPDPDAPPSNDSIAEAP
# UniProt Q9UHX1, sequence (Q9UHX1 whole entry, looked up): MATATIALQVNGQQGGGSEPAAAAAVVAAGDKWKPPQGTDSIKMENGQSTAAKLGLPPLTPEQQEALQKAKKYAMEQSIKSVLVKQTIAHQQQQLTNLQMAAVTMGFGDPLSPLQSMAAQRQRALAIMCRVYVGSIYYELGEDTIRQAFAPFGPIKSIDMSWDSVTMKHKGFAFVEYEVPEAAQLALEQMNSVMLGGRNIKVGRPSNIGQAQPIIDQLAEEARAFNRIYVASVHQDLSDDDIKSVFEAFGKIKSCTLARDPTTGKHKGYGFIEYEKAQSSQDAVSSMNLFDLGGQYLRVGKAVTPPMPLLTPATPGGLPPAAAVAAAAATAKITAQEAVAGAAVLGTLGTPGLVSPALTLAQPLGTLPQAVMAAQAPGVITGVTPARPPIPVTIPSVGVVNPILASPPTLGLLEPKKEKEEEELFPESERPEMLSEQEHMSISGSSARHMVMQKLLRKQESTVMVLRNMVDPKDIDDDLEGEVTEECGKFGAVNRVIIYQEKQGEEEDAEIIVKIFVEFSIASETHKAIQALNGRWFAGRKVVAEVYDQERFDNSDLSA
# UniProt Q8N2W9, sequence (Q8N2W9 whole entry, looked up): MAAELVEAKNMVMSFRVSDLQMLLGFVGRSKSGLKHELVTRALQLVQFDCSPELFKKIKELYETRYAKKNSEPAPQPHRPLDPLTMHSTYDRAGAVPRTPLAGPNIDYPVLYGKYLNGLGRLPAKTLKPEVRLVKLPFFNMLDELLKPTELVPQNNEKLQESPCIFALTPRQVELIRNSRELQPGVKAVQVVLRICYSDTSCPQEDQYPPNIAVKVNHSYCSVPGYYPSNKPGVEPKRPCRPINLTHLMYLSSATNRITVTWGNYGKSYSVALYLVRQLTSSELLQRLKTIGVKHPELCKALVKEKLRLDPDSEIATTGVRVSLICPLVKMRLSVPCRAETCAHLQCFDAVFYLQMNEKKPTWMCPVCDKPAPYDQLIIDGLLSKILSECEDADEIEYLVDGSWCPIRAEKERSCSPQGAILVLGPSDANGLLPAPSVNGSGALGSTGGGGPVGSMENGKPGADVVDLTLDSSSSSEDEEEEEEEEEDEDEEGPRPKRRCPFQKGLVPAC
# UniProt Q96RV3, sequence (Q96RV3 whole entry, looked up): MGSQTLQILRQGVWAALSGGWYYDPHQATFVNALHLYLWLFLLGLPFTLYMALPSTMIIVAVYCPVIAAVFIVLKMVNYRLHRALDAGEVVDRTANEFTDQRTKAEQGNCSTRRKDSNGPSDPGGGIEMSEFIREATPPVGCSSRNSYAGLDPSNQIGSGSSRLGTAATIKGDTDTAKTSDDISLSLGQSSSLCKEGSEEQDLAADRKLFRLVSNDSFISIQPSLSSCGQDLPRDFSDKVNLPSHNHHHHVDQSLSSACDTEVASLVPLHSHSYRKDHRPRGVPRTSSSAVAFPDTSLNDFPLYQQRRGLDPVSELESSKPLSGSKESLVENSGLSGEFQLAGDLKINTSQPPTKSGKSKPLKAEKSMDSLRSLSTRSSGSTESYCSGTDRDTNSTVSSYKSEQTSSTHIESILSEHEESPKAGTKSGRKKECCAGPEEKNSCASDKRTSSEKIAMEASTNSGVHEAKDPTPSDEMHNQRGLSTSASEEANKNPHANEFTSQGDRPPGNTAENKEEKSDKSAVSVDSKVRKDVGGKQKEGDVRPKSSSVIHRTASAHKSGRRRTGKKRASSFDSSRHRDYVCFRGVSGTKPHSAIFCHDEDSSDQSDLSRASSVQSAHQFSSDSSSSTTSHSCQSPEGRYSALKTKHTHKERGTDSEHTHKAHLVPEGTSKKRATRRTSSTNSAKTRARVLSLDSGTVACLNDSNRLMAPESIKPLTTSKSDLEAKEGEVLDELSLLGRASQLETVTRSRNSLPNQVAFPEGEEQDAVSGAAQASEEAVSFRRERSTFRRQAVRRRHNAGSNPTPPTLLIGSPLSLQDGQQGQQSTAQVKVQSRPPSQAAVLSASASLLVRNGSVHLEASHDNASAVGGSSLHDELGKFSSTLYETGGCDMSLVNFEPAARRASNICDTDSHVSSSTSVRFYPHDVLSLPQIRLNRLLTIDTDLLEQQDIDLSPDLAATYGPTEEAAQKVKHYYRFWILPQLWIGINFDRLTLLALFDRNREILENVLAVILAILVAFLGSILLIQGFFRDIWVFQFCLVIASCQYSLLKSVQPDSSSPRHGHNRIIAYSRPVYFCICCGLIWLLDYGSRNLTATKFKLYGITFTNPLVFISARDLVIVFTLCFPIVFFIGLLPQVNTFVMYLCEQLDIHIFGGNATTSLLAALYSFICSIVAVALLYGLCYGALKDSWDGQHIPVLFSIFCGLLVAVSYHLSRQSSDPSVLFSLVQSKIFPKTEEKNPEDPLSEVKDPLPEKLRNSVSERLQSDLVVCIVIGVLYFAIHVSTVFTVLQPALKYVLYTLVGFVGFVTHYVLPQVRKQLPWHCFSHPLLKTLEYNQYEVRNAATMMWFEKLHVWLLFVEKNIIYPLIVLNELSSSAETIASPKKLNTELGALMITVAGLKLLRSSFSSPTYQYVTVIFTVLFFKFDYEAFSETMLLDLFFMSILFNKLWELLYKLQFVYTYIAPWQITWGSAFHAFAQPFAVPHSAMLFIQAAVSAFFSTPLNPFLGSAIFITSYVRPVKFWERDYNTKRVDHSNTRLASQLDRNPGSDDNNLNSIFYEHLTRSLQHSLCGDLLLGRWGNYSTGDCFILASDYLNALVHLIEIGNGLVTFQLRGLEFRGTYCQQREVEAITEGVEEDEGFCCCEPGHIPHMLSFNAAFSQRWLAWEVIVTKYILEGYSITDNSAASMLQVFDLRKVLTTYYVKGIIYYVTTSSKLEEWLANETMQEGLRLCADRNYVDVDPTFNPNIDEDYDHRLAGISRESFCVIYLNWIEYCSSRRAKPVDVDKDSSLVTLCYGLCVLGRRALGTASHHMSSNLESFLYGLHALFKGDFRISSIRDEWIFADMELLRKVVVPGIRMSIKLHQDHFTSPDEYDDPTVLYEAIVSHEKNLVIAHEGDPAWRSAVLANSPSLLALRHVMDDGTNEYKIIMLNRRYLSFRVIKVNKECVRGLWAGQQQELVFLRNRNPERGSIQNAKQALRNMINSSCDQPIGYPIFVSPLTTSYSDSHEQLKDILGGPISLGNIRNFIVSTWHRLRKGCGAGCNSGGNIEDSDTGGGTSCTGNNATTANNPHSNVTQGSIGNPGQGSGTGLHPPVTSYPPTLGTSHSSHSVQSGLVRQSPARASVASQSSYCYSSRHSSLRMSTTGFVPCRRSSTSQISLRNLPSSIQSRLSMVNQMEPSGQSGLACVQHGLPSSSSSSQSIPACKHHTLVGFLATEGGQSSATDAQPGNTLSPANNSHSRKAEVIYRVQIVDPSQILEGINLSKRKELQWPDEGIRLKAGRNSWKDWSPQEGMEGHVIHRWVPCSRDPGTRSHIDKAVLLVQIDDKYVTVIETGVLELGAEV
# UniProt Q9UBV8, sequence (Q9UBV8 whole entry, looked up): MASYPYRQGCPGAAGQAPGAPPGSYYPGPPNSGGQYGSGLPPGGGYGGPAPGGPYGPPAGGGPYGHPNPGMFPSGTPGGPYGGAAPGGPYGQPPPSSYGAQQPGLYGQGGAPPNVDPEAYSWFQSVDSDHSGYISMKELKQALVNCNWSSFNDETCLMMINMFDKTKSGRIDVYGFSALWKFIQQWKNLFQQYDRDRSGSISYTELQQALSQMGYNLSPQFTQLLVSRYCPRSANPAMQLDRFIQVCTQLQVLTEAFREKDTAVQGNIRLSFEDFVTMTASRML
# UniProt O43924, sequence (O43924 whole entry, looked up): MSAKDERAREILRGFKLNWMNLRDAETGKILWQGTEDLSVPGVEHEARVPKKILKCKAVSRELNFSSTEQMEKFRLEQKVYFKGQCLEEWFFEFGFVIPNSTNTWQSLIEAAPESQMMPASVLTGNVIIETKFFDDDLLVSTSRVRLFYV
# UniProt O75365, sequence (O75365 whole entry, looked up): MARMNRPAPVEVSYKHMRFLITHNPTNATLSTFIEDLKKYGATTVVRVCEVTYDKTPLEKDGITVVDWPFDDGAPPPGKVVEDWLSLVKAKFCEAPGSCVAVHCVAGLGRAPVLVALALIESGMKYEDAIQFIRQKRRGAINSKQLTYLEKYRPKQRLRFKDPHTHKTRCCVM
Target,log2 fold change (IRAK-1-4 Inhibitor I),log2 fold change (ibrutinib),log2 fold change [1],log2 fold change (ralimetinib),log2 fold change [2],log2 fold change [3],log2 fold change (pinometostat),log2 fold change [4],log2 fold change [5],log2 fold change [6]
PNPLA4 (UniProt P41247),-0.094,0.012,0.005,-0.022,0.115,0.209,0.049,0.054,-0.025,
PPP4R3B (UniProt Q5MIZ7),0.027,-0.024,-0.018,-0.014,-0.069,-0.023,-0.021,0.034,-0.069,0.095
POLR3D (UniProt P05423),-0.017,0.766,0.022,0.043,-0.158,-0.002,0.109,0.012,0.009,-0.1
PDE4A (UniProt P27815),0,0.249,0.077,-0.056,0.029,0.04,0.019,,-0.077,0.106
PJA2 (UniProt O43164),0.061,0.023,0.091,-0.004,-0.013,0.169,-0.005,0.05,-0.308 (active),-0.02
PNPLA2 (UniProt Q96AD5),-0.006,0.166,-0.116,-0.009,-0.184,0.121,-0.018,-0.083,-0.004,0.044
PIKFYVE (UniProt Q9Y2I7),-0.032,-0.097,-0.07,-0.002,-0.256,0.063,0.006,0.034,0.012,-0.145
PLK1 (UniProt P53350),-0.035,0.022,-1.17 (active),0.006,0.186,0.015,0.019,0.005,0.144,-0.011
POP1 (UniProt Q99575),-0.024,0,0.001,0.029,0.013,-0.03,0.003,0.008,-0.271 (active),-0.006
POLR2I (UniProt P36954),0.045,0.136,0.425 (active),-0.079,0.389,0.03,-0.024,0,0.324,0.035
PIP4P1 isoform 2 (UniProt Q86T03),-0.011,0.003,-0.002,0.003,-0.329 (active),0.022,-0.031,0.131,-0.062,-0.004
PFAS (UniProt O15067),-0.055,0.065,-0.217,-0.003,0.131,-0.055,-0.02,0.039,0.17,0.02
PEF1 (UniProt Q9UBV8),0.003,-0.002,-0.03,-0.057,-0.094,-0.085,-0.041,-0.014,0.085,-0.092
PCF11 (UniProt O94913),0.002,-0.255,-0.093,-0.104,,-0.083,-0.058,,,
PDE6D (UniProt O43924),0.037,0.086,-0.051,,0.164,,0.017,-0.016,-0.01,0.003
PTTG1IP (UniProt P53801),-0.122,0.028,-0.004,,0.029,,0.028,0.084,-0.119,-0.031
PSD3 (UniProt Q9NYI0),0.014,,-0.024,-0.026,,-0.055,-0.037,-0.016,,
PDE4DIP (UniProt E9PS60),-0.183,,,,0.171,,0.178,,,

Target,log2 fold change (IRAK-1-4 Inhibitor I),log2 fold change (ibrutinib),log2 fold change [1],log2 fold change (ralimetinib),log2 fold change [2],log2 fold change [3],log2 fold change (pinometostat),log2 fold change [4],log2 fold change [5],log2 fold change [6]
PAN2 (UniProt Q504Q3),,-0.134,,,,,,0.099,,
PRKX (UniProt P51817),,-0.005,,,-0.274,,,,,
PPP1R12B isoform 6 (UniProt O60237),,0.075,,,-0.074,,,-0.346 (active),,
PMVK (UniProt Q15126),,-0.039,-0.069,,-0.195,,,0.15,0.061,-0.072
PUF60 isoform 2 (UniProt Q9UHX1),,0.035,-0.329,0.25,,-0.203,,,-0.052,
PLCXD1 (UniProt Q9NUJ7),,0.021,,0.113,,0.175,,,,
PSMA3 (UniProt H0YJ03),0.023,,0.052,0.14,,0.067,0.061,,0.046,
PPP2R5C isoform 2 (UniProt Q13362),-0.036,-0.038,,0.026,-0.146,-0.095,-0.017,,,
PHC3 isoform 7 (UniProt Q8NDX5),-0.377,-0.159,,,-0.219,,-0.11,0.021,,-0.25
PTPA (UniProt A6PVN8),,0.063,-0.241,-0.07,0.122,-0.002,,0.026,-0.104,-0.052
PTP4A3 (UniProt O75365),,0.079,,,,,,,,
PMS2CL (UniProt Q68D20),,,,-0.21,,-0.258,,0.231,,-0.042
POLB (UniProt P06746),,,,0.14,0.091,0.143,,-0.168,0.175,-0.222
PSMC1 (UniProt G3V4X1),,,,,-0.089,,,0.029,,
PIAS4 (UniProt Q8N2W9),-0.111,,,-0.005,,0.035,0.037,,-0.275,-0.781 (active)
PCNX1 (UniProt Q96RV3),,0.008,,,,,,0.015,0.143,0.005
PEX5 isoform 4 (UniProt P50542),,,-0.035,0.145,0.066,0.123,,,-0.072,0.038
PKM isoform 2 (UniProt P14618),-0.018,,0,0.054,,0.023,0.08,-0.068,0.034,-0.561 (active)
